Assay outcomes: PubChem BioAssay, National Center for Advancing Translational Sciences (NCATS)
PNC inhibitor = High Content Assay for Compounds that inhibit the Assembly of the Perinucleolar Compartment; PC3M PTB-GFP, PNC prevalence imaging, 16 h; active compounds read low; activity change (PNC), negative = inhibition, % at 10 µM; actives 3.1% (n = 140,000); AID 2417, 2010;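 active = readout at or below -70, meaning at least 70% loss of cells showing the perinucleolar compartment, a nuclear body marking cancer cells; inconclusive = readout between -30 and a set limit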;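 also: plate controls were DMSO wells for no effect and camptothecin positive control wells for full effect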
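Compounds are pinned in duplicate onto adhered PC3M cells stably expressing GFP-tagged PTB and incubated 16 h at 37 C. Cells are then fixed, nuclei stained with Hoechst, and PNC-positive cells counted.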
ALDH1A1 inh = qHTS Assay for Inhibitors of Aldehyde Dehydrogenase 1 (ALDH1A1); Aldehyde dehydrogenase 1A1 (Homo sapiens), P00352; Purified ALDH1A1, NADH fluorescence, propionaldehyde substrate; Potency, µM (series often up to 75.3 µM), for inactives: at the highest dose activity, negative = inhibition, usual class: inhibitors; actives 7.3% (n = 220,000);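 also: potency is read from the fitted curve at half-maximal effect; plate controls were no enzyme wells and a reference inhibitor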
Target sequence (P00352 whole entry, looked up): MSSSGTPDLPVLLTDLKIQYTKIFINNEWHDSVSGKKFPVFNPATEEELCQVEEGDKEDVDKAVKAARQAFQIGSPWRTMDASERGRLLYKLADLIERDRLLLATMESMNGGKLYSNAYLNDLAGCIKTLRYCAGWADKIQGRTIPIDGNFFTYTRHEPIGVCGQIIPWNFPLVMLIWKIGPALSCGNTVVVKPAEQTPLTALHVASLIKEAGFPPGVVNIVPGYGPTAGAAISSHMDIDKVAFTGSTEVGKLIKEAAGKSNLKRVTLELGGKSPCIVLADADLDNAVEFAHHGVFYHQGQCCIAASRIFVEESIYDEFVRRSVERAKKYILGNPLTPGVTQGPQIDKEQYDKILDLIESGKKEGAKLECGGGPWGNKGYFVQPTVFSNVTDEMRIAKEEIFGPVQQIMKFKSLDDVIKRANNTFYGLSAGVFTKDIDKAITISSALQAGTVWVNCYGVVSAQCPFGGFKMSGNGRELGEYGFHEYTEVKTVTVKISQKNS
HPGD inh = qHTS Assay for Inhibitors of HPGD (15-Hydroxyprostaglandin Dehydrogenase); 15-hydroxyprostaglandin dehydrogenase [NAD(+)] (Homo sapiens), P15428; purified HPGD, NADH fluorescence kinetic, PGE2 substrate; Potency, µM, inactives show at the top dose activity change, negative = inhibition, usual class: inhibitors; actives 4.3% (n = 150,000); AID 894, 2007; also: potency is read from the fitted curve at half-maximal effect
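NADH formation kinetics: reaction with 30 uM PGE2 and 1 mM NAD+ (final), 20 nM enzyme, Tris-HCl pH 8 with Tween 20, after 15 min compound preincubation at room temperature. Fluorescence change, last versus first of five reads.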
Active calls of the source: *; ? = inconclusive; / = no result shown; [ ] = dose if it differs, or a comment. Most compounds without a hit are left out; they make up all but 11% or so of the library. Unless noted, calls follow the shape of the dose curve; as a rule, active = well fitted inhibition curve with a large enough effect (not every such curve was filed as active); inconclusive = small, poorly fitted or top-dose-only effect, or another doubt; inactive = no such curve, though single readings can be large or run the other way. Unless noted, % is scaled to controls: 0 for no effect and ±100 for the full control effect.

SMILES	PNC inhibitor	ALDH1A1 inh	HPGD inh
CCN(CC)C(=O)c1ccc2c(c1)nnn2C	?	11%	16µM*
O=C(CN1C(=O)C2CC=CCC2C1=O)NCC1COc2ccccc2O1 (stereo unspecified)	40	?	-13%
CN1CCN(C(=O)c2ccc3c(c2)OCCO3)CC1	10	3%	16µM*
COc1ccc(CNC(=O)C2CCC(CNS(=O)(=O)c3cccc4nsnc34)CC2)cc1 (stereo unspecified)	?	?	-3%
COc1cc(NS(=O)(=O)c2ccc(NC(=O)/C(=C\c3ccccc3OC)NC(=O)c3ccccc3)cc2)nc(OC)n1	0	-6%	-11%
CCCCn1c(C)cc(C)c(S(=O)(=O)c2ccccc2C)c1=O	-11	?	-3%
O=C1CN(CC(=O)N2CCCCC2)c2ccccc2O1	22	-10%	8%
Cc1ccc(NC(=S)NC2CCN(Cc3ccccc3)CC2)cc1C	/	-10%	/
OC1(c2ccc(F)cc2)CCN(Cc2nnnn2Cc2cccs2)CC1	-20	4.5µM*	-4%
O=c1cc(CSc2nnc(COc3ccc(Cl)cc3)o2)c2ccccc2[nH]1	-18	6%	-21%
CN(C)c1nc2ccc(OCCN3CCCCC3)cc2s1	-26	4%	-5%
CCN(CC)CC(=O)n1c2c(c3ccccc31)CCCC2	-100*	32µM*	-10%
CC(C)CC(COCc1ccc(Cl)cc1)N1CCN(C(=O)c2ccc(Cl)cc2Cl)CCC1=O (stereo unspecified)	-6	-10%	-19%
O=c1cc(N=Nc2ccc(O)cc2)[nH]c(=O)[nH]1	/	-10%[13.5 µM]	-8%
Cc1ccc(C)c(S(=O)(=O)N2CCCOC2CNC(=O)C(=O)NCc2ccncc2)c1 (stereo unspecified)	/	3%	/
CC[C@H]1C2=C3C(CC[C@H]4C(OCc5ccc(F)cc5C(F)(F)F)OC[C@](C)([C@@H]34)N(C(=O)OC(C)(C)C)C2)C2COC(=O)OCC21 (stereo partly specified)	/	-8%	-12%
C/C=C/c1ccc(OCCCN2C(=O)NC(C)(C)C2=O)c(OC)c1	-125*	14µM*	-13%
CC(C)(C)c1csc(NC(=O)CSc2nc3ccccc3c(=O)[nH]2)n1	20	-10%	?
Cc1ccc(S(=O)(=O)NCCN=C(CN2CCOCC2)NS(=O)(=O)c2ccc(C)cc2)cc1	?	1.6µM*	2%
CNC(=O)c1ccc(OC2CSC2)cc1	-25	0%	-5%
O=[N+]([O-])c1ccccc1S(=O)(=O)NCc1cccnc1	/	0%	/
CC1=NN=C(c2ccccc2)C(c2c[nH]c3ccccc23)N1O (stereo unspecified)	-114*	0%	-5%
O=C(Nc1ccc(O)cc1)c1ccc2c(c1)C(=O)N(Cc1ccco1)C2=O	-15	14µM*	-9%
CC(=O)c1ccc(NC(=O)c2cc(Cl)nc3ccccc23)cc1	/	-12%	/
CN(C)CC(=O)c1c(N)n(Cc2ccccc2)c(=O)n(C)c1=O	/	10%	/
SMILES	PNC inhibitor	ALDH1A1 inh	HPGD inh
COc1ccc(S(=O)(=O)Nc2nnc(CC(C)(C)C)s2)cc1	/	11µM*	/
Cc1cccc(NC(=O)/C(=C\c2ccc([N+](=O)[O-])o2)NC(=O)c2ccc(Cl)cc2)c1	-23	4.5µM*	-28%
CC(=O)N(NC(=O)c1ccc(C)cc1)C1CC(=O)N(c2ccccc2Cl)C1=O (stereo unspecified)	-24	9%	3%
CC(=O)Nc1ccc(S(=O)(=O)NCc2ccc3[nH]c(C)cc3c2)cc1	-21	-1%	-4%
CN(C)C(=O)/C(C#N)=C\c1cc(Br)c(Sc2ccc(Cl)cc2)o1	?	-4%	-5%
CN(C)C(=O)C(NC(=O)c1ccccc1)=C(Cl)Cl	/	6%	/
COc1ccc(Oc2ncc3ncc(=O)n(C[C@H]4CCCO4)c3n2)cc1	/	14µM*	-16%
Cc1ccc(C(=O)Nc2ccccc2N2CCCCC2)cc1[N+](=O)[O-]	/	-5%	/
CCOC(=O)Cc1cc(=O)[nH]c(/N=C(\N)Nc2ccc(C)cc2C)n1	-29	5%	-17%
COC(=O)CCCn1c(C)cc(C(=O)CCl)c1C	/	0.5µM*	/
COC(=O)c1cccc(NS(=O)(=O)c2ccc(OC)c(OC)c2)c1C	-84*	2%	0%
CCc1cccc(C)c1NC(=O)C1=C(C(=O)O)CCCC1	19	-1%	-8%
CCCc1cc(=O)[nH]c(N/N=C/C=C\c2ccccc2)n1	/	-3%	/
c1ccc(Cn2ccnc2SCc2nnc(-c3ccccc3)o2)cc1	14	-11%	25µM*
O=C(/C=C/c1cccc([N+](=O)[O-])c1)N1CCN(c2ccccc2F)CC1	14	-7%	-2%
O=C(NNS(=O)(=O)c1ccccc1)C1CCN(S(=O)(=O)c2ccc(Cl)cc2)CC1	-100*	-3%	-3%
CCn1c(COc2ccccc2)nnc1SCC(=O)C(C)(C)C	-97*	?	-7%
CC1(C)CC(=O)C2=C(C1)OC(N)=C(C#N)C2c1ccsc1 (stereo unspecified)	?	25µM*	-10%
CCCCCCCC[N+](CCCCCCCC)(CCCCCCCC)CCCCCCCC	/	?	1%
CCc1ccc(NC(=O)c2ccc3ncsc3c2)cc1	?	-3%	-15%
COc1ccc(C(=O)NCC(=O)N/N=C/C=C/c2ccccc2)cc1OC	/	-3%	/
Cc1cc(C)n2nc(SCc3nnc(SCc4ccccc4)s3)nc2n1	-2	-1%	/
CC(=O)N1CCN(C(=S)NC(=O)c2ccc(S(=O)(=O)N3CCOCC3)cc2)CC1	41	0%	?
O=c1nc2sc3ccccc3n2c(=O)n1-c1ccc(Cl)cc1	/	3%	/
c1ccc(CNc2nc(-c3ccoc3)nc3ccccc23)cc1	/	32µM*	/
SMILES	PNC inhibitor	ALDH1A1 inh	HPGD inh
CCOC(=O)c1c(N)sc(C)c1-c1ccccc1	/	?	25µM*
Cn1c(N)c(C(=O)COC(=O)c2cccs2)c(=O)n(C)c1=O	26	14µM*	-11%
O=C(Nc1ccccc1)C1=C[C@H](c2csc3ccccc23)C[C@H](OCc2ccc(CO)cc2)O1	/	-6%	/
COc1ccc(/C=N/N=C2/NC(=O)C(CC(=O)NC(C)C)S2)cc1 (stereo unspecified)	/	16%	/
Cc1ccc(S(=O)(=O)NC(=O)COc2ccccc2C(N)=O)cc1	?	4%	-3%
CC(C)Cn1c(N)c(C(=O)CSc2ccc3c(c2)OCCO3)c(=O)n(C)c1=O	2	0%	-7%
C=C(C(=O)C(C)(C)O)C(O)c1ccc([N+](=O)[O-])cc1 (stereo unspecified)	/	?	25µM*
O=C1/C(=C\c2ccco2)NC(=S)N1c1ccccc1	/	-13%	/
CCOC(=O)N1CCN(C(=S)Nc2cc(OC)c(OC)cc2C(=O)OC)CC1	98	-3%	-3%
CCC1(C)Cc2nc3[nH]c(=S)n(-c4ccc(C)cc4)c(=O)c3cc2CO1 (stereo unspecified)	-15	?	-16%
